Measurements: PubChem BioAssay (NCI)
The panel holds about 83,000 compounds, 20% with a hit somewhere; the sample as a whole holds those more often.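 Activity criterion: percent growth below 10, measured after cells in 96-well plates were exposed to a single compound concentration for 48 hours.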 Values without a mark were called inactive. Active and inactive are the calls of the source.

Columns and labels:
Experiment in all cases: NCI-60 one-dose screen, 48 h (100 = growth as untreated, 0 = no growth, -100 = all killed)
Details in all cases: 10 µM unless noted
[1] = test system: SR leukemia
[2] = test system: RPMI-8226 leukemia
[3] = test system: OVCAR-8 ovarian
[4] = test system: OVCAR-5 ovarian
[5] = test system: OVCAR-4 ovarian
[6] = test system: SK-OV-3 ovarian
[7] = test system: IGROV1 ovarian
[8] = test system: OVCAR-3 ovarian
[9] = test system: NCI/ADR-RES ovarian
[10] = test system: T-47D breast
[11] = test system: BT-549 breast
[12] = test system: MDA-MB-435 melanoma
[13] = test system: SW-620 colon
[14] = test system: MCF7 breast
[15] = test system: HCT-116 colon
[16] = test system: HCC-2998 colon
[17] = test system: KM12 colon

Structure (SMILES) | growth [1] [%] | growth [2] [%] | growth [3] [%] | growth [4] [%] | growth [5] | growth [6] [%] | growth [7] [%] | growth [8] | growth [9] [%] | growth [10] [%] | growth [11] [%] | growth [12] | growth [13] [%] | growth [14] | growth [15] | growth [16] [%] | growth [17] [%]
CC(C)(C)CC1(C)NC(=O)NC1=O (stereo unspecified) | 134 | 73.3 | 109 | 89.1 | 106% | 115 | 125 | 120% | 99.7 | 108 | 119 | 114% | 103 | 100% | 101% | 113 | 106
CC(=O)c1cccc(NS(=O)(=O)c2ccc(C)cc2)c1 | 36.6 | 86.6 | 90.1 | 92.8 | 79% | 101 | 62.8 | 70.9% | 50.5 | 67.7 | 74.8 | -21.4% (active) | – | 39.8% | 60.2% | 65.4 | 34.2
COC(=O)c1ccc([N+](=O)[O-])c(C)c1 | 79.8 | 81.1 | 108 | 90.7 | 101% | 106 | 93.1 | 105% | 108 | 102 | 86.3 | 101% | 103 | 91% | 95.6% | 106 | 99.8
COc1ccc(C2CCCCC2=O)cc1 (stereo unspecified) | 103 | 107 | 103 | 96.9 | 103% | 103 | 118 | 121% | 108 | 100 | 111 | 103% | 104 | 103% | 106% | 107 | 112
Clc1ccc(-c2noc(/C=C\c3ccccc3)n2)cc1 | 97.8 | 110 | 98.7 | 99.6 | 102% | 95.1 | 96.3 | 102% | 108 | 89 | 102 | 92.7% | 110 | 74.4% | 102% | 95.2 | 100
CN(C)c1ccc(/C=C/C(=O)c2ccc(NC(N)=O)cc2)cc1 | 61.2 | 63.8 | 94.1 | 99.8 | 94% | 105 | 99.7 | 109% | 102 | 82 | 91.7 | 93.8% | – | 58.4% | 75.4% | 105 | 98.5
Nc1cc2c(cc1Cl)C(=O)c1ccccc1C2=O | 59.8 | 51.1 | 21.7 | 58.5 | 9.39% (active) | 39.1 | 35.5 | 62.3% | 24.1 | 35.7 | 37.9 | 90.1% | – | 65.9% | 1.71% (active) | 69 | 28.8
CCOC(=O)c1ccc(Nc2sc(C(=O)c3ccc(Br)cc3)c(N)c2C#N)cc1 | 18.6 | 18.7 | 29.6 | 46.8 | 70.5% | 11.7 | 31.3 | -6.38% (active) | 22 | 28 | 50.9 | -61.9% (active) | 25.6 | 9% (active) | 26.9% | 66.1 | 21.7
C#CCSc1nnnn1-c1ccccc1 | 86.9 | 72.4 | 80.9 | 92 | 92.6% | 104 | 92.8 | 79.1% | 86.7 | 39.6 | 76.8 | 85.3% | 53.2 | 69.3% | 71.6% | 104 | 77.6
Cn1c(=O)c2[nH]c(CCCCC(=O)O)nc2n(C)c1=O | 112 | 91.2 | 101 | 112 | 124% | 113 | 110 | 113% | 108 | 113 | 106 | 110% | 101 | – | 106% | 111 | 106
